A short description of assay [1]: inhibitors of TNFa-induced NFkB p65 translocation, primary screen, imaging, HUVEC, MLSMR starter and 10KST1 sets (AID 438).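 For inhibition: signal is the nuclear over cytoplasmic p65 intensity ratio per well.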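 Note: compound added about 3h40 before a 20 min TNFalpha stimulation.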 The conditions noted are these: HUVEC TNFa-induced p65 nuclear translocation; cell count: measured here: nuclei count (cytotoxicity indicator), at 2.08 µM; inhibition: at 2 µM, stronger effect = higher value, 0% TNFa-plus-vehicle, 100% no-TNFa wells.
A short description of assay [2]: inhibitors of mutant huntingtin aggregation, primary screen, imaging, exon1htt(103Q)mCFP cells, high-content imaging (AID 483;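 active = visual image review flags a hit and inhibition of aggregation exceeds 20%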;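 note: compound exposure lasted 3 days before fixation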;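 for nuclei count: percent of the per-plate median nuclei count of sample wells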). Particulars: exon1htt(103Q)mCFP cell line, aggregate imaging, at 2 µM; inhibition of aggregation: stronger effect = higher value; nuclei count: measured here: cell count, toxicity.
Assay [3] in a line: inhibitors of E-selectin induction by TNFa, primary screen, imaging, HUVEC, immunofluorescence, MLSMR starter and 10KST1 sets (AID 487;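 active = visually confirmed hit in the image check and inhibition above 20%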;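 for inhibition: signal is fraction of cell area covered by stained E-selectin grains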;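 for nuclei count: 100% = median nuclei count of all wells on the same plate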). Particulars: HUVEC TNFalpha-induced E-selectin immunofluorescence imaging, at 2 µM; inhibition: stronger effect = higher value; nuclei count: measured here: cell number, toxicity.
For assay [4], the target named is Voltage-gated potassium channel subunit beta-2 (Rattus norvegicus) (UniProt P62483). The assay can be described thus: KvBeta enzyme negative modulators, primary screen, biochemical, NADPH fluorescence (AID 622;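 active = fluorescence slope higher than the sample average by over 3 SD, cut at about -0.22 in these data, passing the limit was not always enough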;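 note: slope of raw intensity against log time taken from 70 to 1610 s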). Particulars: recombinant KvBeta, 4-cyanobenzaldehyde reduction, at 10 µM, stronger effect = higher value.
Assay [5] has the same target. The experiment in a line: KvBeta positive modulators, primary screen, biochemical, NADPH fluorescence (AID 623;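 active = NADPH fluorescence slope more negative than the mean of all samples by about 3 SD, 99.7% confidence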;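 note: fluorescence intensity change per second fitted from 20 to 320 s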). Particulars: Recombinant KvBeta, NADPH fluorescence decrease slope, 10 min; at 10 µM; stronger effect = lower value.
For assay [6], the target named is Alpha-2C adrenergic receptor (Homo sapiens) (UniProt P18825). The assay can be described thus: modulators of alpha2C/GIRK thallium flux, primary screen, cell-based, HEK293 alpha2C/GIRK1/2 (AID 624;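 active = fluorescence slope after compound addition differing from the mean of all screened samples at 99.7% confidence, in either direction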;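 note: slope of fluorescence ratio to pre-addition baseline per second over 15 to 24 s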). The conditions noted are these: thallium flux BTC fluorescence, at 10 µM, actives lie on both sides.
The nature of assay [7]: inhibitors of Sendai virus-induced IRF3 signaling, primary screen, TLR/RLR signaling modifier project, cell-based, Sendai virus stimulus, luciferase, 10K MLSCN set (AID 602276;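 active = inhibition at or above 50% at 10 µM; inactive = inhibition below 50%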;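 note: firefly luciferase from ISG56 promoter only with Renilla not read in this screen; 0% = Sendai virus plus DMSO and 100% = medium plus DMSO without virus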). The conditions noted are these: HEK293 RL24 IRF3 luciferase reporter, at 10 µM, stronger effect = higher value.
The nature of assay [8]: inhibitors of poly I:C-induced TLR3 signaling, primary screen, cell-based, poly I:C stimulus, luciferase, 10K MLSCN set (AID 602277;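 active = inhibition of the reporter signal at or above 50%; inactive = inhibition below 50%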). The conditions noted are these: HEK293-TLR3 RL24 IRF3 luciferase reporter, at 10 µM, stronger effect = higher value. (In a reporter assay the amount or activity of a reporter protein is the signal.)

The source made the active and inactive calls.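 Rule for the calls, unless noted: active = inhibition above 20% together with a positive visual image hit; inconclusive = visual image hit but inhibition not above 20%; inactive = no visual image hit.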 Where a SMILES comes first, the peptide text is derived from it.

Chain of Voltage-gated potassium channel subunit beta-2 (Rattus norvegicus) (P62483 whole entry, looked up): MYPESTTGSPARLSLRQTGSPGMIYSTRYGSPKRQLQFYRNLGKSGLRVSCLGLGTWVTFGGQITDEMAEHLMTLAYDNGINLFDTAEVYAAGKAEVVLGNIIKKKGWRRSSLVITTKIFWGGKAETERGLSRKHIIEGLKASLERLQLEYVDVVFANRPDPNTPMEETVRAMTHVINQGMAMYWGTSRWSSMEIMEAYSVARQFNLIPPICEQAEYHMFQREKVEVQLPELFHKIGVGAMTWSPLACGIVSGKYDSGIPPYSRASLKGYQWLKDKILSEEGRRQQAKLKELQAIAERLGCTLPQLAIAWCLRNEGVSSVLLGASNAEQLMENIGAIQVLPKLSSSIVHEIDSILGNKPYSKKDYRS
Chain of Alpha-2C adrenergic receptor (Homo sapiens) (P18825 whole entry, looked up): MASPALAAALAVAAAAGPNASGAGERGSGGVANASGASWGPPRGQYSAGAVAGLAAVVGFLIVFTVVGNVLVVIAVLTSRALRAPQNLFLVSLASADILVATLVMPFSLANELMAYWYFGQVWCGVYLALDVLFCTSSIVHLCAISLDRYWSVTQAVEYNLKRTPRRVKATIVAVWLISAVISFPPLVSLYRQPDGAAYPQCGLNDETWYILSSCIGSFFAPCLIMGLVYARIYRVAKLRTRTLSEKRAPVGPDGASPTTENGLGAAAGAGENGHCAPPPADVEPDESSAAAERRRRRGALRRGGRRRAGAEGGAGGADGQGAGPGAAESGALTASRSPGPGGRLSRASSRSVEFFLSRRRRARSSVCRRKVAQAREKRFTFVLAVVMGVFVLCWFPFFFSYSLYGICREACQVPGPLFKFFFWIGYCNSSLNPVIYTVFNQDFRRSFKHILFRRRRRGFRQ

For orientation: inhibition means the drop in the measured response relative to a control, in per cent. For `CCOC(=O)N1CCN(CC(=O)c2c(C)[nH]c3ccccc23)CC1`, the cell count in assay [1] came to 349. In addition, the inhibition is 10.5% (inactive) in assay [1], -113% (inactive) in assay [3], 0.348% (inactive) in assay [7] and 6.29% (inactive) in assay [8]. In addition, the inhibition of aggregation in assay [2] is -5.3% (inactive). Besides, the nuclei count in assay [2] stood at 92.4%; in assay [3] it was 143%. Also, the fluorescence slope in assay [4] is -0.491 (inactive). Further, the NADPH fluorescence slope in assay [5] is -6.3e-05 (inactive). In addition, the slope in assay [6] is 0.00584 (inactive).

Regarding `CCn1c(SCC(=O)Nc2cc(C)ccc2C)nc2c(c1=O)SC(C)C2` (configuration not stated), in assay [1], the cell count is 680. Besides, the inhibition in assay [1] is -8.2% (inactive); in assay [3], -39.2% (inactive); in assay [7] it was -13.9% (inactive); in assay [8] it was 2.03% (inactive). Further, the inhibition of aggregation in assay [2] is -17.3% (inactive). Also, the nuclei count was found to be 98% in assay [2] and 110% in assay [3]. For the same molecule, in assay [4], the fluorescence slope was -0.584 (inactive). Besides, the NADPH fluorescence slope in assay [5] was -2.9e-05 (inactive). The slope in assay [6] is 0.0063 (inactive).

Regarding `O=C1CC(c2ccccc2)Cc2nc(N3CCc4ccccc43)ncc21` (configuration not stated), in assay [1], the cell count amounted to 403. Moreover, the inhibition in assay [1] was 1.2% (inactive); in assay [3], -134% (inactive); in assay [7], 9.74% (inactive); in assay [8], 2.35% (inactive). In addition, the inhibition of aggregation in assay [2] is -14.1% (inactive). Also, the nuclei count in assay [2] was 95.7%; in assay [3], 183%. In assay [4], the fluorescence slope is -0.0564 (inactive). For the same molecule, in assay [5], the NADPH fluorescence slope is -1.7e-05 (inactive). In assay [6], the slope is 0.00498 (inactive).

For `Cc1ccc(-c2ccc(=O)n(CC(=O)NCCCN3CCCCC3C)n2)cc1` (configuration not stated), the cell count in assay [1] worked out at 397. In addition, the inhibition was 5% (inactive) in assay [1], 14.8% (inactive) in assay [3], 11.3% (inactive) in assay [7] and 21.8% (inactive) in assay [8]. Moreover, the inhibition of aggregation in assay [2] was 3% (inactive). Further, the nuclei count in assay [2] worked out at 98.2%; in assay [3] it was 96%. Also, in assay [4], the fluorescence slope was -0.497 (inactive). In addition, the NADPH fluorescence slope in assay [5] is -1.9e-05 (inactive). In assay [6], the slope was 0.0058 (inactive).

For `CCN(CC)S(=O)(=O)c1ccc(Br)c(OC)c1`, the cell count in assay [1] worked out at 374. For the same molecule, the inhibition in assay [1] was 4.5% (inactive); in assay [3], -15.1% (inactive); in assay [7], 18.3% (inactive); in assay [8] it was 34.5% (inactive). In addition, the inhibition of aggregation in assay [2] is -7.1% (inactive). The results for the nuclei count in assay [2] and in assay [3] were 100% and 107%, respectively. Moreover, the fluorescence slope in assay [4] is -0.371 (inactive). For the same molecule, in assay [5], the NADPH fluorescence slope is -5.2e-05 (inactive). Also, the slope in assay [6] was 0.00493 (inactive).

For the molecule `COC(=O)CCCCCc1ccc(C(C)=O)s1`, the cell count in assay [1] is 350. Besides, the inhibition was -6.3% (inactive) in assay [1], -65.9% (inactive) in assay [3], 16.6% (inactive) in assay [7] and 15.4% (inactive) in assay [8]. In addition, the inhibition of aggregation in assay [2] was 10.5% (inactive). Also, the nuclei count in assay [2] was determined as 101%; in assay [3], 120%. Further, the fluorescence slope in assay [4] is -0.496 (inactive). Also, the NADPH fluorescence slope in assay [5] is -3.1e-05 (inactive). The slope in assay [6] is 0.00508 (inactive).

As to `c1coc(CN(Cc2cccs2)Cc2nnnn2C2CCCCC2)c1`, the cell count in assay [1] amounted to 394. Moreover, the inhibition in assay [1] was -10.4% (inactive); in assay [3], -12.8% (inactive); in assay [7], 19.6% (inactive); in assay [8], 24.5% (inactive). The inhibition of aggregation in assay [2] was 26.1% (inactive). Besides, the nuclei count was 119% in assay [2] and 97.7% in assay [3]. For the same molecule, the fluorescence slope in assay [4] was -0.571 (inactive). For the same molecule, the NADPH fluorescence slope in assay [5] is 1.3e-05 (inactive). For the same molecule, the slope in assay [6] was 0.00524 (inactive).

For `CC1CC(C)CN(Cc2nc3c(c(=O)n(C)c(=O)n3C)n2Cc2ccccc2Cl)C1` (configuration not stated), the cell count in assay [1] was 705. Besides, the inhibition in assay [1] was -16.8% (inactive); in assay [3], 37.7% (inactive); in assay [7], -10.4% (inactive); in assay [8], -1.1% (inactive). Besides, the inhibition of aggregation in assay [2] was -2.3% (inactive). Moreover, the nuclei count in assay [2] stood at 78%; in assay [3] it was 88%. In assay [4], the fluorescence slope was -0.482 (inactive). Besides, in assay [5], the NADPH fluorescence slope was -4.6e-05 (inactive). The slope in assay [6] is 0.00565 (inactive).

In the case of `CCCCn1c(SCC(=O)Nc2cc(C)on2)nnc1-c1cccnc1`, in assay [1], the cell count came to 414. In addition, the inhibition in assay [1] was -3.9% (inactive); in assay [3] it was -26.4% (inactive); in assay [7], 11.3% (inactive); in assay [8], 6.93% (inactive). In assay [2], the inhibition of aggregation was 1.7% (inactive). For the same molecule, the nuclei count in assay [2] was 121%; in assay [3], 123%. Also, the fluorescence slope in assay [4] is -0.00106 (inactive). The NADPH fluorescence slope in assay [5] is -3.1e-05 (inactive). In addition, the slope in assay [6] was 0.00399 (inactive).

For the molecule `CC(=O)NC(C(=O)NCC(N)=O)C(C)C` (configuration not stated) (HELM PEPTIDE1{[ac].[CC(C)C(N[*:1])C(=O)[*:2]].G.[am]}$$$$V2.0), the cell count in assay [1] was found to be 517. The inhibition in assay [1] is -15.2% (inactive); in assay [3], 9.9% (inactive); in assay [7] it was -3.54% (inactive); in assay [8], -10.4% (inactive). The inhibition of aggregation in assay [2] was -13.6% (inactive). Also, the nuclei count in assay [2] is 89.2%; in assay [3], 109%. In addition, the fluorescence slope in assay [4] was -0.59 (inactive). In addition, in assay [5], the NADPH fluorescence slope was -3.6e-05 (inactive). For the same molecule, the slope in assay [6] was 0.00838 (inactive).

For the molecule `O=C(CSc1nnc(COc2ccc(Cl)cc2)o1)N1CCN(c2ccccc2)CC1`, the cell count in assay [1] was found to be 359. The inhibition in assay [1] is -0.5% (inactive); in assay [3], -83.8% (inactive); in assay [7], 5.53% (inactive); in assay [8], -9% (inactive). Further, the inhibition of aggregation in assay [2] was -18.8% (inactive). Moreover, the nuclei count in assay [2] came out at 98.2%; in assay [3], 110%. Also, the fluorescence slope in assay [4] is -0.501 (inactive). Also, the NADPH fluorescence slope in assay [5] is -3.2e-06 (inactive). Besides, the slope in assay [6] was 0.00706 (inactive).

`COc1ccc(-c2nn3c(-c4cccc(C)c4)nnc3s2)cc1OC`: the cell count in assay [1] stood at 525. Also, the inhibition in assay [1] was 10.3% (inactive); in assay [3] it was -9.3% (inactive); in assay [7], -18.2% (inactive); in assay [8], -17.1% (inactive). In addition, the inhibition of aggregation in assay [2] is -9.4% (inactive). In addition, the figures for the nuclei count in assay [2] and in assay [3] were 100% and 114%, respectively. In addition, the fluorescence slope in assay [4] was -0.419 (inactive). Besides, in assay [5], the NADPH fluorescence slope was 1.9e-05 (inactive). The slope in assay [6] is 0.00514 (inactive).

The values are drawn from PubChem BioAssay.
